The values that follow come from PubChem BioAssay (NCATS).

The other results are listed elsewhere or left out. Inconclusive results are not listed. Activity calls are given as the source filed them. Calls follow the shape of the dose curve; as a rule, active = well fitted inhibition curve with a large enough effect; inconclusive = small, poorly fitted or top-dose-only effect; inactive = flat fitted curve, though single readings scatter.

DNA dC->dU-editing enzyme APOBEC-3G (Homo sapiens), sequence (Q9HC16 whole entry, looked up): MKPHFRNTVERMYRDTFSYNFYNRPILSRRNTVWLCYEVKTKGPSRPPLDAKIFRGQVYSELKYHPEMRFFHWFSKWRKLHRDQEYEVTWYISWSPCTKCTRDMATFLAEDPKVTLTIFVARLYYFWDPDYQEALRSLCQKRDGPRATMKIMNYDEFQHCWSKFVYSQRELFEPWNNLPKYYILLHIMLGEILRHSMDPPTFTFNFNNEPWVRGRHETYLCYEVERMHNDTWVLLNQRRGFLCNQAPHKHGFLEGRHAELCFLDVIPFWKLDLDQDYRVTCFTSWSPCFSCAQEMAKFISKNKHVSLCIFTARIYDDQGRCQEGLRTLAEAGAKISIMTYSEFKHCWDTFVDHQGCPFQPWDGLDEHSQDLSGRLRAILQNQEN

One assay deals with Lethal(3)malignant brain tumor-like protein 1 (Homo sapiens) (UniProt Q9Y468). The assay is described as follows: qHTS Assay for the Inhibitors of L3MBTL1: Hit Validation (AID 540279). Also: potency is read from the fitted curve at half-maximal effect; nearly all actives have a fitted effect of over 70% in size. Conditions: L3MBTL1 methyl-lysine binding inhibition, biochemical qHTS. An excerpt: The histone code is comprised of many post-translational modifications that occur mainly in histone tail peptides. The identity and location of these marks are read by a variety of histone binding proteins that are emerging as important regulators of cellular differentiation and development and are increasingly being implicated in numerous disease states. Small molecule probes that disrupt the interaction between histone binding proteins and chromatin would enable a systematic chemical biology study of proteins that read the histone code and could potentially reveal new targets for drug discovery. However, no such small molecules are known. This dearth of quality molecular probes can largely be attributed to the novelty of the target class and the lack of screening assays. This proposal details the development of the first high-throughput screening assay for the discovery of inhibitors of methyl-lysine binding proteins and how it can be used to initiate a full-scale discovery effort for antagonists of histone binding proteins. Specifically, this work focuses on an AlphaScreen(tm)-based HTS assay for Malignant Brain Tumor (MBT) domain-containing proteins, which bind to the lower methylation states of lysine residues present in histone tail peptides.
Lethal(3)malignant brain tumor-like protein 1 (Homo sapiens), sequence (Q9Y468 whole entry, looked up): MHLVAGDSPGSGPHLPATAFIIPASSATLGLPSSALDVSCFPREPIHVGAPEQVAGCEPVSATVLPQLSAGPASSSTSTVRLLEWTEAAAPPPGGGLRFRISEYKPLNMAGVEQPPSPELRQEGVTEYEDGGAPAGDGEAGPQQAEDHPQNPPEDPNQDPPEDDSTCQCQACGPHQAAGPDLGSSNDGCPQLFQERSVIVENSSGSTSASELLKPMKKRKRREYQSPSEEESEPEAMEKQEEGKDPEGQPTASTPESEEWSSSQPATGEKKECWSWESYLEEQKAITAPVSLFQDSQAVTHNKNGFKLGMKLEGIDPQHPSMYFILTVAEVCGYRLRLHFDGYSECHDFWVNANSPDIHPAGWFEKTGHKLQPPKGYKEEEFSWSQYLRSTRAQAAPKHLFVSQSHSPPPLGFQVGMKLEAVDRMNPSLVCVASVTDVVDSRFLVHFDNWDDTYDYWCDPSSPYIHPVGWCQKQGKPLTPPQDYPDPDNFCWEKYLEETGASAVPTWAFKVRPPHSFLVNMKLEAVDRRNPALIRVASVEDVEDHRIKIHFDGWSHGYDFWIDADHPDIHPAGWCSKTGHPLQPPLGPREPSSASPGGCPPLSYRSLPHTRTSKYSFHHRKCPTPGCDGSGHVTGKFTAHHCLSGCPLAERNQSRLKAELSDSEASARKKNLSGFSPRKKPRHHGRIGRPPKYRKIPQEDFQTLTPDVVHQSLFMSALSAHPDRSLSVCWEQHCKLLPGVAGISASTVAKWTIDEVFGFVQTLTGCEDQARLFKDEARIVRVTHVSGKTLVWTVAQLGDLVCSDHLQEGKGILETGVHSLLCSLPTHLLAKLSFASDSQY
To each well, 2 uL of L3MBTL1 protein (final 50 nM) and 1 uL biotinylated histone peptide monomethylated at Lys9 [b-AHA-H3(1-15)K9me1] (final 75 nM) was added using a nanoliter dispenser. Formation of a protein-peptide complex proceeded at room temperature for 30 min. A Kalypsys pin-tool was employed to transfer 23 nL of library compound solution in DMSO to each well. Cefsulodin, found in a pilot screen of the LOPAC library to be a weak inhibitor of L3MBTL1 binding, was used as an intraplate control with a 16-point titration in duplicate. Following a 30 min incubation of the protein-peptide complex with compounds at room temperature, a mixture of 40 ug/mL each streptavidin-coated donor and nickel chelate acceptor AlphaScreen beads (final 10 ug/mL) was added in a 1 uL dispense for a final volume of 4 uL. Plates were incubated, protected from the light for 30 min at room temperature. Microplates were then be read on an EnVision multilabel plate reader using the 1,536 plate HTS AlphaScreen aperture (excitation time 80 ms, measurement time 240 ms).
`CSc1nnc(SCc2nc3sc(C(=O)O)c(C)c3c(=O)[nH]2)s1`: the Potency was 532 nM (active). The same measure, in the same setting: the result for `Cn1c2ccccc2c(=O)c2c(=O)n(Cc3ccco3)c(COc3ccccc3)nc21` reads 7520 nM (active); that for `COc1ccc(Cc2nnc(NC(=O)Cc3cccs3)s2)cc1`, 1190 nM (active). On the same count and under the same terms, the result for `COCCNC(=O)Nc1ccc2nc(-c3ccco3)c(-c3ccco3)nc2c1` reads 1890 nM (active); that for `O=C(COC(=O)c1ccc(F)cc1F)Nc1ncccn1`, 5970 nM (active).

A further assay concerns the target DNA dC->dU-editing enzyme APOBEC-3G (Homo sapiens) (UniProt Q9HC16). The assay can be described thus: qHTS for inhibitors of Vif-A3G interactions: Validation (AID 588379). Also: 0% is about no effect. Conditions: Vif-A3G protein interaction assay; series mostly up to 46.1 µM; activity change, negative = inhibition: at the top concentration. An outline of the steps:
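HeLa cells stably expressing Vif and A3G-eYFP, 700 cells/well, incubated overnight at 37 deg C, then exposed to compound overnight at 37 deg C. Inhibition of Vif-mediated degradation read as increased yellow fluorescence (Ex 488/Em 500-530) by laser-scanning cytometry.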
Background: In qHTS, concentration-response curves come from the screen itself.
Turning to `O=c1cc(-c2ccccc2)oc2cc(O[C@@H]3O[C@H](CO)[C@@H](O)[C@H](O)[C@H]3O)c(O)c(O)c12`, the “activity change, negative = inhibition” value was -5.36% (inactive). The same measure, in the same setting: the result for `COC(=O)CC[C@@H](C)[C@H]1CC[C@H]2[C@@H]3CC[C@@H]4C[C@H](O)CC[C@]4(C)[C@H]3C[C@H](O)[C@]12C` reads -7.31% (inactive). Still for that read-out and setting: the result for `CC(C)c1ccc2c(c1)CC[C@@H]1[C@@](C)(CN)CCC[C@]21C` reads -1.29% (inactive); that for `CC[C@]12CCCN3CCc4c(n(c5ccccc45)C(=O)C1)[C@H]32`, -3.61% (inactive); that for `COc1ccccc1-c1oc2ccccc2c(=O)c1O`, -0.205% (inactive).

Consider `OC1CCC2Cc3ccccc3N=C12` (stereo not given), for which the “activity change, negative = inhibition” value was -5.86% (inactive). On the same count and under the same terms, to `CC1(C)CC[C@]2(C(=O)O)CC[C@]3(C)C(=CCC4[C@@]5(C)CC[C@H](O)C(C)(C)[C@@H]5CC[C@]43C)C2C1` (stereo not given in full) belongs 0.0917% (inactive); to `COc1ccc2c(c1OC)C(Cc1ccccc1)N1CCc3cc4c(cc3C1C2)OCO4` (stereo not given), -5.73% (inactive). With `CC12CCC3c4ccc(O)cc4CCC3C1CCC2=O` (stereo not given), the “activity change, negative = inhibition” value is -1.87% (inactive).

Regarding `COc1ccc(-c2coc3ccc(OC4OC(COC(C)=O)C(OC(C)=O)C(OC(C)=O)C4OC(C)=O)c(OC(C)=O)c3c2=O)cc1` (stereo not given), the “activity change, negative = inhibition” value was -0.56% (inactive). For the molecule `CC1(C)S[C@H]2[C@@H](NC(=O)C(N)c3ccccc3)C(=O)N2[C@H]1C(=O)O` (stereo not given in full), the “activity change, negative = inhibition” value was 3.11% (inactive). Still for that read-out and setting: the result for `CC(=O)Nc1ccc(-c2nc3ccc(Cl)cc3[nH]2)cc1` reads -3.26% (inactive). Still for that read-out and setting: the result for `C=C(CO)C1Cc2c(ccc3c(=O)c4c(oc23)COc2cc(OC)c(OC)cc2-4)O1` (stereo not given) reads 3.3% (inactive); that for `C[C@H]1O[C@@H](O[C@H]2[C@@H](O)C[C@H](O[C@H]3[C@@H](O)C[C@H](O[C@H]4CC[C@]5(C)C6CC[C@]7(C)[C@@H](C8=CC(=O)OC8)CC[C@]7(O)C6CC[C@@H]5C4)O[C@@H]3C)O[C@@H]2C)C[C@H](O)[C@@H]1O` (stereo not given in full), -5.31% (inactive); that for `CC1CCC2[C@](C)(CO)C(O)CC[C@]2(C)C12CCC(CO)(CCO)O2` (stereo not given in full), -9.92% (inactive). The same measure, in the same setting: the result for `C=C(CO)C1Cc2c(ccc3c2OC2COc4cc(OC)c(OC)cc4C2C3=O)O1` (stereo not given) reads -4.87% (inactive); that for `CC(=O)OC1CCC2(C)C(CCC3(C)C2C(=O)C=C2C4CC(C)(C(=O)OCCN5CCCCC5)CCC4(C)CCC23C)C1(C)C` (stereo not given), -4.41% (inactive); that for `CNC(=O)Oc1ccc2c(c1)C1(C)CCN(C)C1N2C` (stereo not given), -6.65% (inactive).

Turning to `O=c1c(O)c(-c2ccc(O)c(O)c2)oc2c(OC[C@@H]3O[C@@H](O)[C@@H](O)[C@H](O)[C@H]3O)c(O)cc(O)c12`, the “activity change, negative = inhibition” value was 6.22% (inactive). For the molecule `C=C[C@@H]1CN2CC[C@@H]1C[C@@H]2[C@@H](O)c1ccnc2ccc(OC)cc12`, the “activity change, negative = inhibition” value is -3.32% (inactive). As to `OC[C@H]1O[C@@H](OC[C@H]2O[C@@H](O)[C@H](O)[C@@H](O)[C@@H]2O)[C@H](O)[C@@H](O)[C@@H]1O`, the “activity change, negative = inhibition” value is -4.85% (inactive). The same measure, in the same setting: to `CC(=O)Oc1ccc(/C=C/C(=O)CC2OC(Oc3cc(OC(C)=O)c4c(c3)O[C@@H](c3ccc(OC(C)=O)cc3)CC4=O)C(OC(C)=O)C(OC(C)=O)C2OC(C)=O)cc1` (stereo not given in full) belongs -0.665% (inactive); to `C[C@H]1[C@H](C)CC[C@]2(C(=O)O)CC[C@]3(C)C(=CCC4[C@@]5(C)CC[C@H](O)C(C)(C)[C@@H]5CC[C@]43C)[C@H]12` (stereo not given in full), 1.93% (inactive); to `COc1ccc(-c2coc3cc(OC4OC(CO)C(O)C(O)C4O)cc(O)c3c2=O)cc1` (stereo not given), 0.211% (inactive). The same measure, in the same setting: the result for `CC1C(=O)OC2CC34C5CC(C(C)(C)C)C36C(OC(=O)C6O)OC4(C(=O)O5)C21O` (stereo not given) reads -4.18% (inactive); that for `C[C@H](CCC(=O)O)[C@H]1CC[C@@H]2[C@H]3CC[C@H]4C[C@H](O)CC[C@]4(C)[C@@H]3CC[C@@]21C`, -3.95% (inactive); that for `COc1cc([C@@H]2c3cc4c(cc3C(OC3OC5COC(C)OC5C(O)C3O)C3COC(=O)[C@@H]32)OCO4)cc(OC)c1O` (stereo not given in full), -17% (inactive).

With `C1CCN2CC3CC(CN4CCCC[C@@H]34)C2C1` (stereo not given in full), the “activity change, negative = inhibition” value is -1.78% (inactive). As to `COc1cccc2c1C(=O)CC(c1ccccc1)O2` (stereo not given), the “activity change, negative = inhibition” value is -11.3% (inactive). Still for that read-out and setting: to `C[C@@H]1O[C@@H](OC[C@H]2O[C@@H](Oc3c(-c4cccc(O)c4O)oc4cc(O)cc(O)c4c3=O)[C@H](O)[C@@H](O)[C@@H]2O)[C@H](O)[C@H](O)[C@H]1O` belongs -2.7% (inactive).
